In PubChem BioAssay AID1347131 (National Center for Advancing Translational Sciences (NCATS), 2019):
Among all 410,000 compounds or so, about 2,000 (0.49%) were called active. Roughly 8% stayed inconclusive and do not appear here. Shown is part of a subset that was picked to be rich in actives. Values without a mark were called inactive. The call rests on the fitted dose curve; tested in HEK293 reporter line.

Experiment: qHTS Assay for Foot and Mouth Disease Virus Antivirals: Primary Screen against the MLPCN compound library; further: nearly all actives have a fitted effect of over 55% in size
Settings: FMDV antiviral cell-based qHTS; series mostly up to 57.9 µM; activity, negative = inhibition: at the top concentration
Potency means the concentration at half of the fitted maximal effect.

Row | SMILES | activity, negative = inhibition [%] | Potency
1 | COc1ccc(NC(=S)N2CCN(Cc3ccc(C)cc3)CC2)cc1 | -30.3 | –
2 | COc1cccc(-c2cc(C(=O)NC3CC3)c3ccccc3n2)c1 | -36.4 | –
3 | CCN(CC)CCNC(=O)c1nn(-c2ccc(Cl)cc2)c2c1CCc1cc(OC)ccc1-2 | -32.1 | –
4 | Cc1ccccc1OCc1n(CC(=O)OC2CC(C)CCC2C(C)C)c2ccccc2[n+]1C (stereo not given) | – | 17.8 µM (active)
5 | CCOC(=O)CNC(=O)CSc1nnc(NC(=O)c2ccc(C)cc2)s1 | – | 12.6 µM (active)
6 | COc1cc(NC(=O)Cc2ccc(S(=O)(=O)N3CCOCC3)s2)c(OC)cc1Cl | -38.1 | –
7 | COc1ccc(-c2nsc3c(N4CCCCC4)ncnc23)cc1 | -36.3 | –
8 | COc1ccc(N(C)S(=O)(=O)c2cccc(C(=O)Nc3nc(C)c(C(C)=O)s3)c2)cc1 | -50.3 | –
9 | CN(CC(=O)NCc1ccccc1)CC(=O)Nc1ccc(Cl)c(C(F)(F)F)c1 | -31.1 | –
10 | COc1ccc(-c2cc(C(F)(F)F)nc(N3CCN(C)CC3)n2)cc1OC | -35.9 | –
11 | Cc1ccccc1C(=O)N1CCC(C(=O)Nc2cc(C(F)(F)F)ccc2N2CCCC2)CC1 | -33.6 | –
12 | Fc1cccc(/C=N/Nc2ccc3ccccc3n2)c1 | – | 12.6 µM (active)
13 | COC(OC)C12c3ccccc3C(c3ccccc31)C1C(=O)N(c3cccnc3)C(=O)C12 (stereo not given) | -32.8 | –
14 | C=C1C(C)C2C(Cc3ccccc3)NC(=O)C23OC(=O)/C=C/C(O)CCCC(C)C/C=C/C3C1O (stereo not given) | -34.8 | –
15 | CCN1CCN(C(=O)C2CCN(c3nnc(C)c4c(C)n(-c5ccc(C)cc5)nc34)CC2)CC1 | -31 | –
16 | CCn1c2ccccc2c2cc(NC(=O)COc3ccc(C)c(C)c3)ccc21 | -31.2 | –
17 | Cc1ccccc1N1CCN(C2CCCN(C(=O)CCC3(C)CC3)C2)CC1 (stereo not given) | -31.3 | –
18 | COc1cc(SC)ccc1C(=O)Nc1ccccn1 | – | 17.8 µM (active)
19 | CCOc1ccc(CCNC(=O)COC(=O)COc2cc(C)cc(C)c2)cc1OCC | -24.7 | –
20 | Cc1ccc(C)c(N2CCN(S(=O)(=O)c3cc4c(cc3Cl)NC(=O)CO4)CC2)c1 | -31.6 | –
21 | Clc1cc(Br)ccc1OCCCNCc1ccccc1 | -31.7 | –
22 | CC1(C)Cc2ccccc2-c2nnc(-c3ccc4ccccc4n3)n21 | -33.4 | –
23 | O=C(NC1CC1)C1CCN(S(=O)(=O)c2cc([N+](=O)[O-])ccc2Cl)CC1 | -11.8 | –
24 | COc1ccc(S(=O)(=O)Nc2nc3ccccc3s2)cc1 | 118 | –
25 | Cc1ccc(Cl)cc1NC(=O)c1cc2ccccc2cc1O | -20.1 | –
26 | c1ccc(-c2nnc(-c3ccccn3)s2)nc1 | – | 14.1 µM (active)
27 | CC(=O)c1cccc(NC(=O)CN2CCc3cc4c(cc3C2C)OCCCO4)c1 (stereo not given) | -31.7 | –
28 | CC1Cc2ccccc2N1c1ncnc(N)c1[N+](=O)[O-] (stereo not given) | -21.1 | –
29 | Cc1ccc(-n2ncc3c(NC4CCCCC4)ncnc32)cc1 | – | 20 µM (active)
30 | COc1ccc(NS(=O)(=O)c2cc(NC(=O)c3ccc(=O)[nH]c3)ccc2N2CCOCC2)cc1 | 102 | –
